# Rows were chosen to be rich in hits. Some 2.4% of all compounds tested hit in one or more screens of this group.
# FEN1 inhibitor = inhibitors of human flap endonuclease 1 | hit rate 0.35% among 390,000 | Potency, µM (doses to about 114 µM), most hits filed as inhibitors | Recombinant FEN1 flap cleavage, fluorescence, 15 min; further: nearly all actives have a fitted effect of over 65% in size
#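 With each library titrated from low to high concentration, compounds met 10 nM FEN1 for 15 min at room temperature before 50 nM substrate was added; readings at 0 and 15 min fed four-parameter Hill curve fits.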
# POLI inh = DNA polymerase iota (human) inhibition | AID 588590 | Pol iota fluorescent replication assay, 10 min | hit rate 1% among 390,000 | Q9UNA4 | Potency, µM (top dose mostly 115 µM), actives largely listed as inhibitors
#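 Fluorescent replication assay read twice, at 0 min and 10 min after adding 50 nM (final) substrate. Enzyme (10 nM) and compounds were first incubated 15 min at room temperature; enzyme-free buffer wells were negative controls.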
# Pol eta inh-1 = blocks human DNA polymerase eta activity. Q9Y253. recombinant Pol eta, fluorescent DNA replication assay. AID 588591. Potency, µM (series often up to 114 µM), actives largely listed as inhibitors. hit rate 1.2% among 390,000
#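 Pol eta at 10 nM preincubated with compounds 15 min at room temperature; reaction started with fluorescent substrate (50 nM final) and read kinetically at 0 and 10 min.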
# Pol beta inh = blocks human DNA polymerase beta activity; P06746; Pol beta primer extension/strand displacement, fluorescence kinetic; Potency, µM (top dose mostly 114 µM), most hits filed as inhibitors; hit rate 1.3% among 340,000; AID 485314
#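 Homogeneous kinetic assay of primer extension and strand displacement by 10 nM Pol beta, preincubated 15 min at room temperature with compound before 50 nM substrate (final) was added. Read at 0 and 10 min; four-parameter Hill fit.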
# Pol kappa inh-1 = DNA polymerase kappa (human) inhibition; Q9UBT6; purified Pol kappa, fluorescent DNA synthesis assay, 10 min; Potency, µM (top dose mostly 107 µM), actives largely listed as inhibitors; hit rate 0.53% among 400,000; AID 588579
#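 50 nM final substrate added after 15 min RT preincubation of 10 nM Pol kappa with compound; fluorescence read at 0 and 10 min.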
# WRN inhibitor = inhibitors of human WRN helicase; Potency, µM (highest dose often 114 µM), actives largely listed as inhibitors; hit rate 0.46% among 360,000; Q14191; WRN helicase unwinding, fluorescent forked duplex, kinetic; further: nearly all actives have a fitted effect of over 55% in size
#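 Fluorescence dequenching readout, ex 525 nm/em 598 nm, kinetic mode: forked duplex DNA (100 nM final) with adjacent fluorophore and quencher unwound by WRN (20 nM final) with 2 mM ATP. Compound preincubation 15 min, room temperature.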
# GALK confirm = confirmation of human galactokinase (GALK) inhibitors. Potency, µM (titrated, usually from 115 µM), usual class: inhibitors. shares compounds with Pol eta inh-1. hit rate 70% among 150. AID 2015. purified GALK, Kinase-Glo ATP depletion luminescence
# GALK redox cs = generates H2O2 by redox cycling, flagging GALK artifacts; shares compounds with Pol eta inh-1; Phenol red-HRP H2O2 redox cycling, absorbance 600 nm; Potency, µM (series often up to 115 µM), most hits filed as inhibitors; hit rate 40% among 150
# HEK293 tox = counter-screen for GALK inhibitors: HEK293 cell cytotoxicity. shares compounds with Pol eta inh-1. HEK-293 viability, ATP luminescence (CellTiter-Glo), 24/48 h. Potency, µM (series often up to 46.1 µM), hits mostly inhibitors. hit rate 10% among 170. AID 2547
# Pol kappa inh-2 = Pol kappa (human) inhibition, cherry-pick confirmation. shares compounds with Pol eta inh-1. purified Pol-kappa, fluorescent strand-displacement substrate. Potency, µM, most hits filed as inhibitors. hit rate 76% among 920. AID 720501
# Pol eta inh-2 = confirmation of human DNA polymerase eta inhibitors; Potency, µM, usual class: inhibitors; Pol eta primer extension, TAMRA/BHQ fluorescence, 10 min; hit rate 64% among 2,600; shares compounds with Pol eta inh-1
# Numbers stand for hits; – = inactive; ? = inconclusive; · = not tested or not shown; [ ] = dose if it differs, or a comment. The call rests on the fitted dose curve; in most records, active means well fitted curve in the direction sought with a large enough effect; inconclusive means small, poorly fitted or top-dose-only effect, or another doubt; inactive means no such curve, though single readings can be large; an effect the other way counts as inactive or inconclusive.
SMILES,FEN1 inhibitor,POLI inh,Pol eta inh-1,Pol beta inh,Pol kappa inh-1,WRN inhibitor,Pol eta inh-2,others
Cc1ccc(/C(N)=N/OC(=O)c2cccs2)cc1,–,–,–,–,–,–,·,
S=c1[nH]nc(-c2n[nH]c3c2CCC3)n1/N=C/C=C/c1ccco1,–,?,25µM,40µM,79µM,?,30,
COc1ccccc1CNC(=O)C1CCN(Cc2cc3ccccc3n2Cc2cccc(C)c2)CC1,–,–,–,–,–,·,·,
COc1ccc(CCN(C(=O)/C=C/C(=O)O)C2CC(=O)N(c3ccccc3)C2=O)cc1 (configuration not stated),–,–,–,–,–,–,·,
O=C(NC1CCCCCC1)C1c2ccccc2C(=O)N1Cc1ccc(F)cc1 (configuration not stated),–,–,–,–,–,·,·,
COc1ccc(C2=Nn3c(nnc3-c3ccccc3Cl)SC2)cc1OC1CCOC1 (configuration not stated),–,–,–,·,–,·,·,Pol kappa inh-2=8.4
O=C(Nc1cc([N+](=O)[O-])ccc1O)c1ccc2c(c1)C(=O)N(Cc1ccco1)C2=O,?,40µM,32µM,–,50µM,?,?,
O=c1oc2ccccc2nc1/C=C(\O)c1ccccc1,?,–,–,–,–,–[11.6 µM],·,
C/C(=N\Nc1ccc(C(=O)O)cc1)c1ccc2c(c1)Nc1ccccc1S2,?,22µM,25µM,?,?,–,76,
Cc1ccc(Sc2ccc(N3CCCC(C(=O)Nc4ccc(Br)cc4)C3)nn2)cc1 (configuration not stated),–,–,–,–,–,·,·,
CCN(CC)S(=O)(=O)c1ccc(N2CC(C(=O)Nc3cccc(C(=O)NC4CC4)c3)CC2=O)cc1 (configuration not stated),–,–,–,·,–,–,·,
N#Cc1c(NC(=O)/C=C/c2ccco2)sc2c1CCCC2,–,50µM,?,?,–,?,85,
CCCc1cc(=O)[nH]c(SCC(=O)Nc2sc3c(c2C#N)CCC(C)C3)n1 (configuration not stated),–,50µM,25µM,18µM,79µM,–,?,
COc1cccc(C2=NN(C(=O)C3CC3)C(O)(C(F)(F)F)C2)c1 (configuration not stated),·,·,–,·,·,–,·,
O=C(Nc1ccc(S(=O)(=O)Nc2nccs2)cc1)/C(=C/c1ccccc1Cl)NC(=O)c1ccccc1,?,–,?,–,–,–,?,
NCCCC[C@@H]1NC(=O)[C@H](CCC(=O)O)NC(=O)c2cc([N+](=O)[O-])cc(I)c2OCC[C@@H](C(N)=O)NC1=O,–,?,14.1µM,–,25.1µM,–,30.1,
CC(=O)Nc1ccc(NC(=O)CCc2ccc(C)o2)cc1,–,–,–,–,–,–,·,
O=S(=O)(c1ccccc1)N1CCC2(CC1)CN(C(c1ccccc1)c1ccccc1)C2,·,·,·,·,–,·,·,
CC1CCc2c(sc(NC(=O)CSc3ncn[nH]3)c2C#N)C1 (configuration not stated),–,–,–,–,–,–,·,
C/C(=N/Nc1ccc(C(=O)O)cc1)c1ccc2c(c1)Nc1ccccc1S2,–,50µM,18µM,·,?,–[11.6 µM],76,Pol kappa inh-2=38
CS(=O)(=O)N1Cc2ccccc2CC1C(=O)O (configuration not stated),–,?,8.9µM,18µM,?,–[11.6 µM],60,
